Several values for one entry are separate records, joined by “and”; a condition that tells them apart may be missing. Equal entries are not always repeated. Activity calls are given as the source filed them.
What was measured:
[1] = small molecules captured by biotinylated probe aFSTL3 – biochemical, small-molecule microarray, fluorescence 635/667, stem cell growth factor project, primary screen (AID 1064); conditions: higher = more signal;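 also: measures binding of the biotinylated anti-FSTL3 antibody to printed compounds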
[2] = binders from COS7 lysate, DM2A8 probe, primary screen, torsin A project, cell lysate, small-molecule microarray, fluorescence 635/667 (AID 1065); conditions: higher = more signal, COS7 lysate expressing mutant human TOR1A
[3] = small molecules captured by biotinylated probe aFGF2 – biochemical, small-molecule microarray, fluorescence 635/667, stem cell growth factor project, primary screen (AID 1067); conditions: higher = more signal;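 also: measures binding of biotinylated aFGF2 protein to printed compounds on slides; z-score merges feature fluorescence and signal-to-noise across triplicate slides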
[4] = small molecules captured by biotinylated probe aFGF10 – biochemical, small-molecule microarray, fluorescence 635/667, stem cell growth factor project, primary screen (AID 1071); conditions: higher = more signal;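 also: score merges 667 nm spot intensity and signal to noise from triplicate slides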
[5] = biological target: Neurogenic locus notch homolog protein 2 (Homo sapiens) (UniProt Q04721); experiment: small molecules binding Notch2 protein – biochemical, small-molecule microarray, 635 nm fluorescence, stem cell growth factors, primary screen (AID 1073); conditions: higher = more signal
Neurogenic locus notch homolog protein 2 (Homo sapiens), sequence (Q04721 whole entry, looked up, canonical isoform): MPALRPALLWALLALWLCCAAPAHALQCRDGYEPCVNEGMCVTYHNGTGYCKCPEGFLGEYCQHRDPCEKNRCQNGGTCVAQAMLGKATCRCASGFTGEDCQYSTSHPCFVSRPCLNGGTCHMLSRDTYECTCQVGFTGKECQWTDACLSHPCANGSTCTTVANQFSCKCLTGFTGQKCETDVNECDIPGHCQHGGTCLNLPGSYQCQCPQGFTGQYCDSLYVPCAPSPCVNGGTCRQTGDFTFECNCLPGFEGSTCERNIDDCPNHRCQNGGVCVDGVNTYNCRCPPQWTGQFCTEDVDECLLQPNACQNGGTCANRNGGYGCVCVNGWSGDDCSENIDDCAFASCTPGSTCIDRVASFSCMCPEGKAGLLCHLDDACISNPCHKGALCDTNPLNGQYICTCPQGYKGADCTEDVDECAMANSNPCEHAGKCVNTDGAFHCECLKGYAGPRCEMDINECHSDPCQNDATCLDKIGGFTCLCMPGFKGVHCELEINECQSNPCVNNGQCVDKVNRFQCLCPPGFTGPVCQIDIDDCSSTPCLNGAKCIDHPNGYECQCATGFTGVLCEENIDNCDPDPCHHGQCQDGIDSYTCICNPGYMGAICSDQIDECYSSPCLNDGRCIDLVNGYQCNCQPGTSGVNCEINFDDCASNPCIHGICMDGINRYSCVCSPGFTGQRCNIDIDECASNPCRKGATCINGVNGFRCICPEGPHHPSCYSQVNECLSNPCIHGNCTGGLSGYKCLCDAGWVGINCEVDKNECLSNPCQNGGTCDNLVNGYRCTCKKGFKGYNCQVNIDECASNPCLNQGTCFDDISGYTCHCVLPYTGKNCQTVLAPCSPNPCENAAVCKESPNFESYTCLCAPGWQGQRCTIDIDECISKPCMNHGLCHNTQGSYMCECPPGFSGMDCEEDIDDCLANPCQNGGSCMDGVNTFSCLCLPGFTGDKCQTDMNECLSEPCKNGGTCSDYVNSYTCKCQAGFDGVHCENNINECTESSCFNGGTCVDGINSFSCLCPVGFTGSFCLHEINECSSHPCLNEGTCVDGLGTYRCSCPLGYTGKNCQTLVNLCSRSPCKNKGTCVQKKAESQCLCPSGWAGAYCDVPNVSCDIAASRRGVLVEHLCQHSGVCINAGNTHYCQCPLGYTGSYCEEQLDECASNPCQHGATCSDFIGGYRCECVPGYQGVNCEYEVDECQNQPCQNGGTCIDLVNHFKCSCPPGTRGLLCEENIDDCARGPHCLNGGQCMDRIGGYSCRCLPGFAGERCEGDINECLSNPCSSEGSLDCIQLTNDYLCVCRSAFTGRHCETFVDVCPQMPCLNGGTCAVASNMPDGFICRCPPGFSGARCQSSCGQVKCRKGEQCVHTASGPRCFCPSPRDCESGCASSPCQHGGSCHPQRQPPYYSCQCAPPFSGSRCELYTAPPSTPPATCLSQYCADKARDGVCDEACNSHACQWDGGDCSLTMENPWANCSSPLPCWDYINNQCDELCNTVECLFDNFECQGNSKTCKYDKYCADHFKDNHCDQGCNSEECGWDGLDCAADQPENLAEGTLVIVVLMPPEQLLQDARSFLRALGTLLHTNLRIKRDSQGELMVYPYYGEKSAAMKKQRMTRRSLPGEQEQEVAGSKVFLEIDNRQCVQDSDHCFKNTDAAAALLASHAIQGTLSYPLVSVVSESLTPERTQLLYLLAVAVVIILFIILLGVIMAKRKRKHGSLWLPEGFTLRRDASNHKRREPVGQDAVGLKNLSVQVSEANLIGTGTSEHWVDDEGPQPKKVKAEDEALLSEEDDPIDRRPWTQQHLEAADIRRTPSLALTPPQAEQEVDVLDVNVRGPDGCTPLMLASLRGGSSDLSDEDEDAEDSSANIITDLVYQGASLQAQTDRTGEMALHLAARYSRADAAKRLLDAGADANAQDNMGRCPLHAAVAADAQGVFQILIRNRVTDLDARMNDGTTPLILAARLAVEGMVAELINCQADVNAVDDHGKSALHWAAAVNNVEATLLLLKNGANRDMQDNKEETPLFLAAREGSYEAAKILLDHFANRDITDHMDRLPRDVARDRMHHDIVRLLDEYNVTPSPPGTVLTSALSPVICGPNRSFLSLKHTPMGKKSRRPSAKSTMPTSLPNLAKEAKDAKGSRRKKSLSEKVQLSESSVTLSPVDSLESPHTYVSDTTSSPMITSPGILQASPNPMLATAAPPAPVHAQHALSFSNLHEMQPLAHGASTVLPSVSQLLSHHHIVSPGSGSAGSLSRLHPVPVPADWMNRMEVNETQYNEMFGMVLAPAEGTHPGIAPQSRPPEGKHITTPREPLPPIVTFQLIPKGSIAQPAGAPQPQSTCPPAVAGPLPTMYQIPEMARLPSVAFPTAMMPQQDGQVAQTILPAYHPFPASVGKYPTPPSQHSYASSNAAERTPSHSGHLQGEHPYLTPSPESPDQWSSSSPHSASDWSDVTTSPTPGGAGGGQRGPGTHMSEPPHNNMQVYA

[6] = biological target: Pro-neuregulin-1, membrane-bound isoform (Homo sapiens) (UniProt Q02297); experiment: small molecules binding neuregulin-1 protein – biochemical, small-molecule microarray, fluorescence 635/667, psychiatric disease protein project, primary screen (AID 1075); conditions: NRG1 binding, 635 nm fluorescence, higher = more signal;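 also: score combines 667 nm spot fluorescence with signal to noise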
Pro-neuregulin-1, membrane-bound isoform (Homo sapiens), sequence (Q02297 whole entry, looked up, the tested form may be a part, canonical isoform): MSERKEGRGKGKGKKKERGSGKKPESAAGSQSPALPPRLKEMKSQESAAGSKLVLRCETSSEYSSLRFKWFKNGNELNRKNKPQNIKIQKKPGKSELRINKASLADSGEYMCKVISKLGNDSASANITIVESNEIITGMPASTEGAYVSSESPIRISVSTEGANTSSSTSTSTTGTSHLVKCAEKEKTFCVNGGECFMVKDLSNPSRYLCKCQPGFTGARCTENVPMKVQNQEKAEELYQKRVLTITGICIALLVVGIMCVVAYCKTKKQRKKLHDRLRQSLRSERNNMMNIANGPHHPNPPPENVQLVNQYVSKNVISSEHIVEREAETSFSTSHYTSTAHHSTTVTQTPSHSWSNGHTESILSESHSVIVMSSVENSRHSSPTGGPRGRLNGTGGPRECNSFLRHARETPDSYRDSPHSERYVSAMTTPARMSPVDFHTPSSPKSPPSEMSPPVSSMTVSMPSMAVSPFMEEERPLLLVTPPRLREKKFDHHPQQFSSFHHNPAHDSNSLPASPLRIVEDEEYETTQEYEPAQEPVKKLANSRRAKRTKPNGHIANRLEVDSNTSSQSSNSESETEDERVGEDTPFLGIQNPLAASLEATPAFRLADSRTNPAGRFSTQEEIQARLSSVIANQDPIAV

[7] = test system: Neuregulin-1 EGF-like domain; experiment: small molecules binding NRG1 EGF domain – biochemical, small-molecule microarray, 635 nm fluorescence, primary screen (AID 1081); conditions: higher = more signal;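 also: binding of the protein to compounds printed on small-molecule microarray slides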
[8] = FRG1 expression reporter modulators in myotubes – cell-based, C2C12 myotubes, firefly/Renilla luciferase, luminescence, FRG1 inhibition for FSHD, primary screen (AID 1084); conditions: FRG1 promoter luciferase, higher = more signal, called active from +8 up or from −8 down
[9] = small molecules captured by biotinylated probe aFST – biochemical, small-molecule microarray, fluorescence 635/667, stem cell growth factor project, primary screen (AID 1086); conditions: higher = more signal;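 also: score merges 667 nm fluorescence with signal-to-noise of each printed compound spot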
[10] = binders of probe aHhip on microarray, primary screen, stem cell growth factor project, biochemical, small-molecule microarray, fluorescence 635/667 (AID 1087); conditions: higher = more signal;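 also: score merges spot fluorescence at 667nm with spot signal to noise ratio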
[11] = test system: PRMT1 (protein arginine N-methyltransferase 1); experiment: small molecules binding arginine methyltransferase PRMT1 – biochemical, small-molecule microarray, 635 nm fluorescence, primary screen (AID 1088); conditions: higher = more signal;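 also: binding of Prmt1 protein to compounds spotted on small-molecule microarray slides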
[12] = growth effects on S. cerevisiae YJM789 – YJM789 clinical isolate, OD600, 24 h, basal, primary screen (AID 1089); conditions: higher = more signal, called active from +8 up or from −8 down;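 also: growth of clinical yeast isolate S. cerevisiae YJM 789 seeded 1000 cells per well; test concentration not given here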
[13] = S. pombe growth modifiers, basal conditions – strain 972, OD600, 24 h, no modulator, primary screen (AID 1090);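 also: basal condition with compound alone and no growth modifier present; test concentration not given here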; conditions: S. pombe 972 growth, higher = more signal, called active from +8 up or from −8 down
[14] = budding yeast growth modifiers under rapamycin – strain BY4716, OD600, 96 h, primary screen (AID 1091); also: test concentration not given here; conditions: S. cerevisiae BY4716 + rapamycin, higher = more signal, called active from +8 up or from −8 down
[15] = biological target: Torsin-1A-interacting protein 2 (Homo sapiens) (UniProt Q8NFQ8); experiment: small molecules binding lysate-expressed LULL1 – cell lysate, human LULL1 lysate, 635/667 nm fluorescence, primary screen (AID 1092); conditions: small-molecule microarray, hLULL1 lysate binding, 635 nm fluorescence; higher = more signal;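 also: probe is lysate of COS7 cells overexpressing human LULL1; score merges per-feature 667 nm fluorescence with signal-to-noise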
Torsin-1A-interacting protein 2 (Homo sapiens), sequence (Q8NFQ8 whole entry, looked up): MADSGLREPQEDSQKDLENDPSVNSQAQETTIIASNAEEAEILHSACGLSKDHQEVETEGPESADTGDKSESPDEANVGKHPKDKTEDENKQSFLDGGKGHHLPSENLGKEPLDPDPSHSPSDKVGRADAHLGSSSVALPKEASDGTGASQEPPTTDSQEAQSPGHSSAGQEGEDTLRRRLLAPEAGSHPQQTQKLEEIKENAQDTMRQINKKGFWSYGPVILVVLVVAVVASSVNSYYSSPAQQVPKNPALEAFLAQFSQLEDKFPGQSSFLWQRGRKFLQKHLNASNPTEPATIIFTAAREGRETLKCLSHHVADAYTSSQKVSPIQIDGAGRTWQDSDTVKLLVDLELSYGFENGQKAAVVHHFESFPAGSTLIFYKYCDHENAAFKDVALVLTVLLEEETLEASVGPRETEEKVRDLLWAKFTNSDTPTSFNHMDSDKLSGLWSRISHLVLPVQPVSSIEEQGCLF

[16] = optical density change of DRC41 E. coli – strain DRC41, OD650, 24 h, E. coli filamentation project, primary screen (AID 1093);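 also: MC1000 strain lacking acrAB efflux and sulA so SOS filamentation is blocked; test concentration not given here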; conditions: E. coli DRC41 growth, higher = more signal, called active from +8 up or from −8 down
[17] = probe aLefty2 binding to arrayed compounds – biochemical, biotinylated probe, 635/667 nm fluorescence, primary screen (AID 1094); conditions: small-molecule microarray, higher = more signal;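 also: score merges spot fluorescence near 667 nm with spot signal-to-noise ratio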
[18] = test system: Noggin (protein binding on small-molecule microarray); experiment: small molecules binding Noggin protein – biochemical, 635/667 nm fluorescence, primary screen (AID 1095); conditions: 635 nm fluorescence, higher = more signal;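 also: score merges 667 nm feature fluorescence with signal to noise over triplicate slides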
[19] = biological target: Neurogenic locus notch homolog protein 3 (Homo sapiens) (UniProt Q9UM47); experiment: small molecules binding NOTCH3 protein – biochemical, 635/667 nm fluorescence, primary screen (AID 1096); conditions: small-molecule microarray, 635 nm fluorescence, higher = more signal
[20] = probe aEGFR binding to arrayed compounds – biochemical, biotinylated probe, 635/667 nm fluorescence, primary screen (AID 1097); conditions: small-molecule microarray, higher = more signal;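 also: probe is a biotinylated anti-EGFR antibody binding compounds printed on slides; score combines fluorescence near 667 nm and signal to noise of each spot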

| SMILES | composite z-score [1] | composite z-score [2] | composite z-score [3] | composite z-score [4] | composite z-score [5] | composite z-score [6] | composite z-score [7] | z-score [8] | composite z-score [9] | composite z-score [10] | composite z-score [11] | z-score [12] | z-score [13] | z-score [14] | composite z-score [15] | z-score [16] | composite z-score [17] | composite z-score [18] | composite z-score [19] | composite z-score [20] |
| --- | --- | --- | --- | --- | --- | --- | --- | --- | --- | --- | --- | --- | --- | --- | --- | --- | --- | --- | --- | --- |
| CC(=O)OC[C@H]1O[C@H](C#CC(C)(C)C)C=C[C@@H]1OC(C)=O | -0.358 | -0.159 | -0.126 | 0.039 | 1.01 | 1.38 | 1.25 | -0.259 (inactive) | 0.454 | 0.164 | 0.975 | -0.0789 (inactive) | -1.48 (inactive) | -0.589 (inactive) | 1.3 | 0.459 (inactive) | -0.177 | 0.369 | 0.695 | 0.0168 |
| C[C@@H]1CC[C@H]2C(=O)NC[C@@H](O)CN2[C@H]1c1ccc(Br)cc1 | -0.194 and -0.181 | 0.332 and 0.0997 | -0.116 and -0.134 | 0.23 and 0.0389 | -0.556 and -0.244 | 0.229 and -0.138 | 0.693 and 0.72 | 0.674 (inactive) and -0.078 (inactive) | -0.304 and 0.127 | -0.3 and -0.134 | -0.0838 and -0.473 | -0.77 (inactive) and 0.443 (inactive) | -0.0565 (inactive) and -0.0682 (inactive) | -0.451 (inactive) and 0.389 (inactive) | 0.759 and -0.129 | 0.0565 (inactive) and 0.377 (inactive) | -0.136 and -0.253 | 0.561 and -0.0536 | -0.0857 and -0.344 | -0.171 and -0.0356 |
| C=CCN(Cc1ccccc1)C(=O)C1N(c2ccc(CCO)cc2)C(=O)C2C(C(=O)O)C3C=CC21O3 (stereo not given) | 1.72 and 0.902 | -0.723 and -0.963 | -0.194 and -0.19 | -0.362 and -0.749 | -2.7 and -2.66 | 0.191 and -0.96 | 0.161 and -0.559 | 2.4 (inactive) and 1.24 (inactive) | -1.44 and -0.907 | -0.0994 and -0.431 | -1.64 and -0.655 | 0.774 (inactive) and -0.721 (inactive) | -0.455 (inactive) and 0.116 (inactive) | 0.599 (inactive) and -1.29 (inactive) | -0.933 and -1.02 | 1.12 (inactive) and 2.04 (inactive) | 0.0395 and 0.0834 | -2.88 and -1.99 | -1.35 and -1.12 | -0.418 and -0.305 |
| CCOC(=O)[C@H](Cc1ccccc1)NC(=O)CCC1CC(OC(=O)NCc2cccc3ccccc23)CC2(CCCC(COC(=O)NCCCN3CCCC3=O)O2)O1 (stereo not given in full) | -0.511 | 0.221 | -0.107 | 0.122 | 1.1 | 0.412 | 0.783 | -0.81 (inactive) | 0.249 | -0.0994 | 1.21 | -1.18 (inactive) | 0.134 (inactive) | -0.896 (inactive) | 2.01 | -0.288 (inactive) | -0.148 | 0.692 | 1.01 | -0.0578 |
| C=C[C@@H](OC)[C@H](O)c1ccc(O)c(F)c1 | 1.24 and 0.937 | -0.598 and -1.38 | -0.183 and -0.222 | -0.609 and -0.315 | -1.74 and -0.398 | -0.725 and -0.815 | -0.564 and -0.928 | 0.679 (inactive) and -0.707 (inactive) | -1.4 and -1.25 | -0.0708 and -0.175 | -0.846 and -1.51 | 0.144 (inactive) and -3.13 (inactive) | -1.44 (inactive) and -3.23 (inactive) | 0.126 (inactive) and -0.692 (inactive) | -0.329 and -0.941 | 0.401 (inactive) and 1.45 (inactive) | -0.257 and -0.124 | -2.13 and -1.13 | -1.37 and -0.192 | -0.435 and -0.299 |
| C=C[C@H](OC)[C@@H](O)c1ccc(O)c(F)c1 | 1.25 and 1.29 | -0.903 and -2.05 | -0.116 and -0.247 | -0.458 and -0.0501 | -2.17 and -1.38 | -0.527 and -1.01 | -0.0988 and 0.736 | 0.537 (inactive) and -0.0808 (inactive) | -1.08 and -1.54 | -0.213 and -0.314 | -1.12 and -0.749 | -0.603 (inactive) and 0.106 (inactive) | -0.0898 (inactive) and -0.311 (inactive) | -1.17 (inactive) and -0.327 (inactive) | -0.93 and -0.808 | -0.853 (inactive) and 0.238 (inactive) | -0.0992 and -0.215 | -2.38 and -1.6 | -1.42 and -1.23 | -0.435 and -0.387 |
| COC(=O)C1=C(C)N(Cc2ccccc2)[C@]23O[C@](C(=O)OC)(C(=O)N2[C@@H]1c1ccccc1)[C@H]1CCCC(=O)[C@H]13 | 0.0353 and -0.148 | 0.383 and 1.06 | -0.0333 and -0.0507 | 0.513 and 0.359 | 1.15 and 0.327 | 1.21 and -0.23 | 0.636 and -0.133 | -1.02 (inactive) and 0.357 (inactive) | 0.395 and 0.0869 | 0.186 and -0.236 | -0.0081 and 0.249 | 0.563 (inactive) and 0.21 (inactive) | -1.79 (inactive) and -1.07 (inactive) | -1.95 (inactive) and -0.557 (inactive) | 0.164 and -0.142 | 0.302 (inactive) and -0.824 (inactive) | -0.102 and -0.132 | 0.0709 and 0.413 | 0.31 and 0.604 | 0.173 and -0.0497 |
| C=CCN(C(=O)C1N(CCCCCCO)C(=O)C2C(C(=O)O)C3C=CC21O3)C(C)(C)C (stereo not given) | 0.619 and 0.997 | -1.01 and -1.12 | -0.159 and -0.313 | -1.58 and -1.55 | -1.01 and -1.71 | 1.07 and -0.354 | -0.192 and 0.886 | 3.01 (inactive) and 0.174 (inactive) | -0.492 and -1.5 | -0.169 and 0.0373 | -0.334 and -0.47 | -0.686 (inactive) and -0.559 (inactive) | -1.43 (inactive) and -0.867 (inactive) | -0.235 (inactive) and -0.724 (inactive) | -0.773 and 2.17 | 0.137 (inactive) and -0.31 (inactive) | -0.231 and -0.0217 | -2.53 and -1.64 | -0.763 and -1.42 | -0.253 and -0.375 |
